Bioassay records from PubChem.
Fam108B inh = Fam108B inhibition, counter-screen for RBBP9 inhibitors | recombinant Fam108B, FP-Rh probe fluorescence polarization | inhibition, % at 9.51 µM | 300,000 compounds, 0.33% hits | AID 1947;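 active = inhibition above the screen mean inhibition plus 3 SD, computed separately per campaign, cut at about 18% in these data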;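 note: inhibitors lower polarization as less probe binds the enzyme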
LYPLA1 counter = blocks human lysophospholipase 1, a PME1 counter-screen; 320,000 compounds, 0.16% hits; recombinant LYPLA1, FP-Rh probe fluorescence polarization; O75608; inhibition, % at 5.9 µM;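 active = inhibition above the mean of all tested compounds plus 3 SD, set per campaign, cut at about 14% in these data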;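 note: inhibitors block serine hydrolase probe labeling of LYPLA1 so polarization falls; 0% = enzyme with DMSO and 100% = wells lacking LYPLA1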
Target sequence (O75608 whole entry, looked up): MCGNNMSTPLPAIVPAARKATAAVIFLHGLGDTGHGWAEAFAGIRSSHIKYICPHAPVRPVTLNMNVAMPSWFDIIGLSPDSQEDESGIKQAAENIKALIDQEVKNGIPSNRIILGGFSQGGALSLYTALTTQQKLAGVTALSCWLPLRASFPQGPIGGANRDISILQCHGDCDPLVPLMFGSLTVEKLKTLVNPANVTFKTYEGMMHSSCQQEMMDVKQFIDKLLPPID
LYPLA2 inh = LYPLA2 (human) inhibition in PME1 counter-screen; recombinant LYPLA2, FP-Rh probe fluorescence polarization; inhibition, % at 5.9 µM; 320,000 compounds, 0.38% hits;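 active = inhibition above the screen-wide mean plus 3 SD, limit set per campaign, cut at about 26% in these data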;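 note: 0% = LYPLA2 with DMSO and 100% = wells lacking LYPLA2 enzyme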
Target sequence (O95372 whole entry, looked up): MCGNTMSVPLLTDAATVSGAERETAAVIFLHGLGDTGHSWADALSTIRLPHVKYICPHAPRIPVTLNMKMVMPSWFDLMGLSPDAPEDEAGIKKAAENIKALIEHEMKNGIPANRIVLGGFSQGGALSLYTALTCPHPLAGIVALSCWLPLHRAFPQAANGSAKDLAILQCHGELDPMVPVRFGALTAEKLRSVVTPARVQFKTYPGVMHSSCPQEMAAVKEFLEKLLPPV
PAD4 FP inh = blocks human protein arginine deiminase 4; AID 485272; inhibition, % at 6.36 µM; recombinant PAD4, RCA probe fluorescence polarization; Q9UM07; 330,000 compounds, 0.41% hits;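 active = percent inhibition above a cutoff equal to the mean of all tested compounds plus 3 SD, cut at about 15% in these data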;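 note: 0% = PAD4 with RCA probe and DMSO and 100% = probe without PAD4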
PME-1 inh = PME-1 (human) inhibition; Q9Y570; recombinant PME-1, FP-Rh probe fluorescence polarization; inhibition, % at 5.9 µM; 320,000 compounds, 0.53% hits;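 active = inhibition above the campaign mean of all compounds plus 3 SD, cut at about 26% in these data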;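 note: competitive labeling of PME-1 active site by serine hydrolase directed probe; 0% = PME-1 with DMSO and 100% = wells lacking PME-1 enzyme; inhibitors block probe labeling so polarization falls and inhibition rises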
GSTO1 inh = blocks human GSTO1 in RBBP9 counter-screen; inhibition, % at 5.96 µM; P78417; 300,000 compounds, 1.1% hits; recombinant GSTO1, activity-based probe fluorescence polarization;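 active = inhibition above the campaign mean inhibition plus 3 SD, cut at about 35% in these data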;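 note: 0% = GSTO1-1 with DMSO and 100% = wells lacking GSTO1-1 enzyme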
Target sequence (P78417 whole entry, looked up): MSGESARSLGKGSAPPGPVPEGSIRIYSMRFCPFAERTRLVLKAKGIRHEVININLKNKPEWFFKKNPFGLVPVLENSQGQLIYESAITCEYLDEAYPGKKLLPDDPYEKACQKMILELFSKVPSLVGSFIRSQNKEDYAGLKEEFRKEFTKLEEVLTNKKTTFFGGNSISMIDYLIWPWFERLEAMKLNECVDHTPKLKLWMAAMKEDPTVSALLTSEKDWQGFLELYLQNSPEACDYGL
Fam108b confirm = Fam108b (mouse) hydrolase inhibition, confirmation assay | shares compounds with Fam108B inh | recombinant Fam108b, FP-Rh probe fluorescence polarization | inhibition, % at 9.51 µM | 930 compounds, 44% hits | AID 1978;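 active = inhibition above a limit from the primary screen, the mean over all compounds plus 3 SD, cut at about 19% in these data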;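 note: 0% = median of active Fam108b wells and 100% = catalytically dead S170A mutant; inhibitors free the probe so polarization falls as inhibition rises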
Fam108b ABPP HTS = mouse ABHD17B inhibition; shares compounds with Fam108B inh; recombinant Fam108b, gel-based ABPP, fluorophosphonate probe; inhibition, % at 20 µM; 260 compounds, 44% hits; in the data active = inhibition above about 40%
The depositor's hits bear a star; · = no result shown; + = active, no number. Most compounds without a hit are left out; they make up all but 1.8% or so of the library.

SMILES	Fam108B inh	LYPLA1 counter	LYPLA2 inh	PAD4 FP inh	PME-1 inh	GSTO1 inh	Fam108b confirm	others
CCOc1cc(-c2nc(-c3ccccc3)c(-c3cc([N+](=O)[O-])ccc3C)[nH]2)ccc1O	21.2*	-7.3	6.4	-7.1	10.9	-1.3	7.5
CCN(CC)c1ccc(/C=N/NC(=O)c2cc3ccccc3[nH]2)cc1	4.4	-10.7	-6.2	1.1	14.4	-3.1	·
N#CCC(=O)Nc1ccc(C(=O)OCC(=O)NC2CCCc3ccccc32)cc1 (stereo unspecified)	·	·	·	1.2	·	·	·
Cc1[nH]n(-c2ccccc2)c(=O)c1N=Nc1nccs1	3.0	1.8	7.9	-0.8	2.4	15.3	·
CC(=O)Nc1ccc(N(C(=O)c2ccccn2)C(C(=O)NC2CCCCC2)c2ccc(F)cc2)cc1 (stereo unspecified)	1.5	-1.8	-5.8	-3.1	-1.9	1.5	·
CC(=O)NCCC(=O)Nc1sc2c(c1-c1nc3ccccc3[nH]1)CCCC2	0.5	2.3	-5.0	-0.6	3.8	6.2	·
COc1cc2c(c(OC)c1OC)-c1ccc(N(C)CC(OC)OC)c(=O)cc1[C@@H](NC(C)=O)CC2	19.4*	-1.7	5.0	-2.0	5.4	8.1	-7.1
O=C(Nc1ccc2c(c1)OCO2)c1ccc([N+](=O)[O-])cc1[N+](=O)[O-]	-1.4	-4.4	10.5	-10.4	-1.6	8.0	·
O=[N+]([O-])c1cccc(N/N=C/c2cccc(O)c2O)c1	26.2*	-8.2	-3.1	-1.0	41.1*	34.8*	11.4
Cc1c(O)ccc(C=NNc2nc(-c3cccnc3)nc3ccccc23)c1O	·	·	·	·	·	·	·	Fam108b ABPP HTS=60.0*
CCN1CCc2c(sc(NC(=O)Nc3ccc(Cl)c(Cl)c3)c2C(N)=O)C1	31.9*	13.8	14.3	-6.0	56.7*	-10.7	4.1
COc1ccccc1NC(=O)N1CCCC1C(=O)NCCc1ccccc1 (stereo unspecified)	-0.5	-2.9	4.2	-4.4	-5.3	5.6	·
COc1ccc(C(=O)NC(=S)N2CCN(C)CC2)cc1Br	46.9*	-4.5	-1.8	2.6	-3.7	4.0	1.6
Cc1cc(C)cc(NC(=O)c2cccc(C(=O)Nc3cc(C)cc(C)c3)n2)c1	-3.6	-2.1	0.5	2.1	4.8	0.5	·
Cc1cc(C)c(NC(=O)COC(=O)c2ccc([N+](=O)[O-])s2)c(C)c1	3.3	-4.0	-2.9	-8.3	-7.8	5.8	·
O=C(CCCn1c(=O)[nH]c2ccsc2c1=O)N1CCCCC1	-1.7	3.2	1.5	-5.7	1.9	10.0	·
CC(=O)Nc1ccc(C(=O)CCl)cc1	·	0.2	-4.0	-9.0	2.4	·	·
COc1ccc(N2CCN(CCCNC(=O)CCCn3c(=O)[nH]c4ccsc4c3=O)CC2)cc1	0.6	0.0	5.2	0.6	5.7	-0.8	·
N#Cc1cc(C#N)c(SCC(=O)N2CC(=O)Nc3ccccc32)nc1N	·	-5.0	-5.4	-2.8	16.5	·	·
COc1ccc(NC(=O)CSc2nc(C)cs2)c([N+](=O)[O-])c1	·	·	·	-3.2	·	·	·
CCN(c1ccccc1)S(=O)(=O)c1ccc(Cl)c(NC(=O)COC(=O)c2ccc(O)cc2)c1	0.8	-16.1	-14.4	5.5	3.2	-1.7	·
O=C(CN1CCCC1)Nc1cc(C(F)(F)F)ccc1Cl	-3.3	-1.0	-1.6	4.5	-3.5	-1.2	·
CCCCn1c(N)c(N(CCOC)C(=O)c2cc3c(s2)CCC3)c(=O)[nH]c1=O	0.8	0.3	5.3	1.1	-3.5	17.5	·
CC(C)c1ccc(C2C3=C(CC(C)(C)CC3=O)NC3=C2C(=O)c2ccccc23)cc1 (stereo unspecified)	22.6*	-9.3	-2.9	-0.2	11.2	-3.4	4.3
N#C/C(=C(/O)c1cc2ccccc2o1)c1nc2ccccc2s1	21.9*	-0.2	-1.5	-2.6	8.8	-10.2	21.0*
SMILES	Fam108B inh	LYPLA1 counter	LYPLA2 inh	PAD4 FP inh	PME-1 inh	GSTO1 inh	Fam108b confirm	others
COc1ccc(/C=C2/CCc3ccccc3C2=O)cc1OC	1.4	-2.0	8.7	3.8	6.3	-1.1	·
COc1ccccc1NS(=O)(=O)c1cc([N+](=O)[O-])ccc1N/N=C/c1c(C)[nH]c2ccccc12	18.1	-7.5	-0.6	-6.1	11.5	3.4	·
O=[N+]([O-])c1ccc(O)c(Nc2ncnc3ccc(Br)cc23)c1	20.3*	8.5	8.5	-0.6	32.4*	-40.0	10.9
COc1ccc(-c2nc(-c3cccs3)c(-c3cccs3)[nH]2)cc1O	29.9*	-6.9	-1.9	-8.0	47.4*	-8.8	17.6
O=C(NN1C(=O)NC2(CCCCC2)C1=O)c1cccs1	·	·	·	4.2	·	·	·
CCN(CC)c1ccc(/C=N/NC(=O)c2c[nH]c3ccccc23)cc1	22.6*	2.4	0.4	-5.3	20.4	-5.7	-2.5
O=c1c2c3c(sc2n(CCN2CCCCC2)c(=O)n1Cc1ccco1)CCCCC3	21.1*	-0.3	3.9	-1.1	0.3	1.4	28.1*
N#CCC(=O)N/N=C\c1ccccc1OC/C=C/c1ccccc1	-10.1	-9.4	18.9	-7.8	-4.7	4.0	·
O=[N+]([O-])c1ccc(O)c(-c2nc(-c3ccccc3)c(-c3cccs3)[nH]2)c1	26.2*	-7.9	2.0	0.0	4.6	-6.6	3.9
O=C1c2ccccc2C2=Nc3ccccc3SC(c3cccc(F)c3)C12 (stereo unspecified)	21.9*	-9.1	-6.0	-4.7	19.3	-12.2	-19.6
Oc1ccc(Br)cc1-c1nc2cnccn2c1NC1CCCCC1	10.7	-4.9	-9.4	-0.4	6.7	11.1	·
O=C(c1cnn2c(C(F)F)cc(-c3ccccc3)nc12)N1CCN(Cc2ccc3c(c2)OCO3)CC1	1.6	-2.4	-0.5	-0.8	0.1	-0.4	·
CCc1cc(Cn2nc(-c3ccccc3)cc2C(=O)NCc2cccs2)on1	-42.7	-42.6	-71.2	-16.5	-63.2	-13.0	·
O=c1oc(-c2cccs2)nc2c1cnn2-c1ccccc1	20.5*	1.7	4.4	-0.9	1.6	-6.8	22.9*
O=c1oc2cc(O)ccc2cc1-c1nc2c(s1)CCc1ccccc1-2	22.4*	-0.4	0.5	2.2	8.6	6.7	23.4*
COc1ccc(/C=N\NC(=O)c2cc(O)c(O)c(O)c2)cc1COc1ccc(C(=O)OCC(C)C)cc1	27.5*	-28.1	-17.8	-12.1	42.5*	25.7	30.9*
